In the library only some 3% were active in any assay of this set; here they are far more common.
Vif inh: HIV Vif inhibition; HEK293T cells, Vif self-association by quenched fluorescence, imaging, 24 h; inhibition, % at 7.49 µM; actives 0.35% (n = 340,000); AID 602346; in the data active means inhibition above about 50%, passing the limit was not always enough; inconclusive means no clear call, values can overlap the other calls; inactive means below about 31%
MITF act: MITF TRPM1 promoter activation in melanoma cells; SK-MEL-5 TRPM1-promoter luciferase, 24 h; % of positive control, neutral wells = 0; activation, % at 12.5 µM; actives 0.75% (n = 300,000);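 active means mean activation of at least 80% with every replicate also reaching 80%; inconclusive means mean reaches 80% but some replicate falls short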;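 further: 0% = neutral control wells and 100% = parthenolide positive control wells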
esBAF inh: inhibitors of esBAF chromatin remodeling in mouse ES cells. AID 602393. actives 2% (n = 350,000). reporter increase, % at 12.5 µM. Bmi1-luciferase knock-in reporter, 24 h; 100% = twice the neutral-well signal; in the data active means activation above about 40%; inconclusive means no clear call, values can overlap the other calls;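 further: 0% = median of the plate's neutral control wells and 100% = double that signal; a rise in the Bmi1 reporter signal indicates esBAF inhibition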
PfHsp90 yeast 2: inhibits growth of yeast expressing Plasmodium falciparum Hsp90; S. cerevisiae expressing PfHsp90, BacTiter-Glo ATP, 48 h; yeast lacking PDR1 and PDR3 efflux regulators; inhibition, % at 9.4 µM; actives 0.32% (n = 310,000);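 active means every replicate shows inhibition above about 80%, whatever the replicate mean, limit read from the data; inconclusive means mean inhibition reaches the set limit but some replicate falls short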;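 further: 0% = DMSO neutral controls and 100% = 20 µM radicicol positive controls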
Wnt bcat act: Wnt/beta-catenin pathway activation; Wnt/beta-catenin reporter cell assay, activator, plate reader; activation, % at 9.35 µM; actives 1.2% (n = 300,000); AID 743398; in the data active means activation above about 30%, passing the limit was not always enough; inconclusive means no clear call, values can overlap the other calls;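 further: 0% = neutral control wells and 100% = positive control wells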
N-glyco inh: blocks N-linked glycosylation in D54 reporter cells. reporter increase, % at 12.5 µM. D54 ERlucT glycosylation luciferase reporter, 24 h; percent of 100 nM tunicamycin response. actives 0.23% (n = 360,000);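 active means mean luciferase reporter signal, scaled so untreated is 0 and the glycosylation-blocking control 100, at or above a set limit in every replicate; inconclusive means mean reaches the limit but not every replicate does; inactive means mean below the limit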;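 further: luciferase carries N-glycosylation sites so blocking glycosylation raises the light; 0% = median of neutral control wells and 100% = median of 100 nM tunicamycin wells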
Active calls of the source: *; ? = inconclusive; nt = no result given; ! = not confirmed by another sample.

SMILES | Vif inh | MITF act | esBAF inh | PfHsp90 yeast 2 | Wnt bcat act | N-glyco inh
Nc1c(C(=O)c2ccccc2)sc2nsc(SCCN3CCOCC3)c12 | 0 | nt | nt | nt | 40* | 20
Cc1ccc(/C=C2\SC(N3CCCCC3)=NC2=O)cc1 | -4 | 64 | 42* | -9 | 7 | 1
Cc1cccc(S(=O)(=O)N(C)C[C@H]2OCc3ccccc3-c3c(n(C)c4ccccc34)C(=O)N([C@@H](C)CO)C[C@@H]2C)c1 | nt | nt | -4 | nt | nt | nt
CC(=O)c1cccc2c(O)c(C3=Nc4ccccc4C3=O)[nH]c12 | 7 | -38 | 13 | -25 | 40* | 11
Oc1c(Br)cc(Br)cc1C=Nc1cccnc1 | -3 | 0 | -1 | 101* | 1 | 1
O=C(Nc1ccc2c(c1)OCCO2)C1C(c2ccccc2)=Nc2ccccc2N1C(=O)c1cccnc1 (stereo unspecified) | nt | nt | nt | nt | 50* | nt
O=C(Nc1nc(-c2cccs2)cs1)c1ccc(Cl)cc1 | -14 | 7 | nt | 37 | nt | -1
CC(O)(c1cccnc1)c1nc(-c2ccc3ccccc3c2)cs1 (stereo unspecified) | -17 | nt | 57* | nt | -3 | -3
O=C(NC1CCCCC1)c1ccc(-c2cn[nH]c2)c2ccoc12 | 9 | nt | 53* | nt | 3 | -1
CN(CCc1ccccc1)C(=O)c1ccc(NC(=O)Cc2cccc(NC(=O)C3CCN(C(=O)C4CC4)CC3)c2)cc1 | 4 | -1 | 2 | 0 | -5 | -1
Cc1cccc(N=Nc2ccc(O)c3ncccc23)c1 | 15 | -70 | nt | 101* | nt | -14
CCCSc1nc2c(cnn2-c2ccccc2)c(=O)n1N | -7 | nt | 0 | -3 | 41* | -12
COc1ccc(NC(=O)/C(Cl)=C(/Cl)S(=O)Cc2ccc(Cl)cc2)cn1 (stereo unspecified) | ? | -93 | -79 | 106* | -10 | -22
COc1ccc(/C=N/NC(=O)COc2cccc3ccccc23)c(C(=O)O)c1OC | -3 | -5 | nt | 22 | -4 | 0
Cc1ncc([N+](=O)[O-])n1CC(=O)NC1CCCC1 | 8 | 8 | -4 | -20 | -1 | 3
O=C(c1ccccc1)N1CCN(c2ccc([N+](=O)[O-])c(N3CCOCC3)c2)CC1 | -8 | 1 | nt | 13 | -10 | 1
COc1ccc2c(c1)CCC/C2=N/OC(=O)c1ccccc1OC | 8 | 9 | nt | -12 | 0 | 0
CC(/C=N/NC(=O)c1ccccc1F)=C\c1ccccc1 | 3 | 99* | 20 | 3 | 5 | -6
CCN(c1ccccc1)S(=O)(=O)c1cccc(C(=O)OCC(=O)Nc2ccc(NC(C)=O)cc2)c1 | 1 | -2 | -1 | 25 | -4 | -1
CC1(C(=O)NS(=O)(=O)c2ccccc2C(F)(F)F)CCN1C(=O)CCc1cccs1 (stereo unspecified) | -11 | nt | 0 | nt | -3 | -2
Cc1c(N=Cc2cc(Br)cc(Br)c2O)cccc1C(=O)O | 4 | 9 | nt | 102* | -10 | 1
CCOC(=O)N1CCN(Cc2nnc(-c3cccc(Br)c3)o2)CC1 | -13 | -3 | -4 | 14 | 1 | 1
CCc1c(C)nc(SCC(=O)c2cccs2)c(C#N)c1C | nt | 40 | 54* | 16 | nt | 0
Cc1noc(C)c1S(=O)(=O)Nc1ccc2c(c1)CC(=O)N([C@@H](C)CO)C[C@@H](C)[C@@H](CN(C)Cc1ccc(-c3ccccc3)cc1)O2 | nt | nt | 0 | nt | nt | nt
CCc1ccc(N2CC(C(=O)NCCC3=CCCCC3)CC2=O)cc1 (stereo unspecified) | 6 | -9 | 4 | -14 | 0 | 0
SMILES | Vif inh | MITF act | esBAF inh | PfHsp90 yeast 2 | Wnt bcat act | N-glyco inh
Cc1ccc(/C=N/NC(=O)c2cccs2)s1 | 13 | 62 | 50* | 9 | nt | 1
CCCCCCCCCCOC(=O)Cn1c(COc2ccc(Cl)cc2)[n+](C)c2ccccc21 | -4 | -19 | -86 | 106* | 4 | 1
Cc1ccc(C)c(-c2csc(-c3cccnc3)n2)c1 | 0 | 3 | 6 | -25 | 4 | 1
CCN(CC)C(=O)c1ccc(S(=O)(=O)Cc2ccc(C)cc2)c([N+](=O)[O-])c1 | -8 | 1 | -81 | 13 | -2 | 5
COc1cc(-c2nc(-c3ccccn3)no2)cc(OC)c1OC | 27 | 63 | 50* | 11 | nt | 0
COc1ccc(-c2cc(C(=O)NCc3cccs3)no2)cc1 | -1 | 92* | 42* | -33 | ? | -4
O=C(/C=C/c1ccc(OC2CSC2)cc1)c1ccccc1 | -5 | 58 | ? | -50 | 39* | 2
COc1ccc(-c2csc(C(C)(O)c3cccc(OC)c3)n2)cc1 (stereo unspecified) | -33 | nt | 10 | nt | -7 | -2
O=C(CSc1nc2ccccc2[nH]1)NCc1ccccc1 | -3 | nt | 43* | -7 | 18 | -1
Cc1ccccc1-n1c(=O)cc(N2CCc3ccccc3C2)[nH]c1=O | 2 | -2 | 7 | 10 | -2 | -1
C/C(=N\NC(=O)CNC(=O)c1ccc(F)cc1)c1ccco1 | 73* | -5 | -1 | 2 | -2 | 0
Cc1ccc(OCCN2CCCC2)cc1 | -12 | 1 | -2 | -4 | 0 | -1
C[C@@H]1CN([C@H](C)CO)C(=O)c2cccc(NC(=O)Nc3ccc4c(c3)OCO4)c2O[C@H]1CN(C)CC1CC1 | nt | nt | 33 | nt | nt | nt
O=C(/C=C/c1ccc2c(c1)OCO2)Nc1nc2ccc(F)cc2s1 | -1 | 87* | 56* | -3 | 34* | -1
O=C(O)c1cc(-c2ccc(/C=N/N3C(=O)C4C5C=CC(CC5)C4C3=O)o2)ccc1Cl (stereo unspecified) | -1 | 1 | nt | 6 | 0 | -1
COCCCNC(=O)c1ccc(Cn2c(=O)c3ccccc3n(Cc3ccc(C)cc3)c2=O)cc1 | -1 | -11 | -6 | -8 | nt | -1
C/C(=N\Nc1cccc2cccnc12)c1ccc(N)cc1 | 1 | 16 | 64* | 7 | 2 | 1
C/[N+]([O-])=C/c1c(OCc2ccccc2)ccc2ccccc12 | -9 | 34 | ? | -7 | 15 | -1
O=C(Nc1ccc(F)cc1)N1CCc2ccccc2C1 | 1 | 42 | nt | 17 | 57* | -1
O=C(Nc1nc2ccsc2c(=O)s1)c1ccc(F)cc1Cl | 15 | nt | nt | -25 | 52* | -8
COc1ccc(NC(=O)Nc2ccc3c(c2)CC(=O)N([C@H](C)CO)C[C@H](C)[C@@H](CN(C)S(=O)(=O)c2ccc(Cl)cc2)O3)cc1 | nt | nt | -8 | nt | nt | nt
COc1ccc(-n2nnc3c(SC(C(C)=O)C(=O)N(C)C)ncnc32)cc1 (stereo unspecified) | 10 | -2 | -6 | 12 | -1 | 4
c1ccc(-c2nc3ccccc3s2)nc1 | 2 | 58 | 11 | -14 | 59*! | -9
Cn1cccc1Cc1nnc(SCC(=O)NC2CCCCC2)n1-c1ccc(F)cc1 | 2 | 6 | -1 | -1 | -2 | 1
CCOc1c(Cl)cc(C2NC(=O)NC(C)=C2C(=O)NCc2ccccc2)cc1OC (stereo unspecified) | 9 | 31 | 50* | 8 | nt | 3
COc1ccccc1C(=O)N1C[C@H]2[C@@H](c3ccccc31)[C@@H](CO)N2CC1CCOCC1 | nt | nt | -5 | nt | nt | nt
CCCNC(=O)Nc1ccc2c(c1)C(=O)N(C)C[C@H](OC)[C@@H](C)CN(Cc1ccc(-c3ccccn3)cc1)[C@H](C)CO2 | nt | nt | 42* | nt | nt | nt
COCC#Cc1cnc2c(c1)C(=O)N([C@H](C)CO)C[C@H](C)[C@H](CN(C)Cc1ccccc1)O2 | nt | nt | -1 | nt | nt | nt
COc1ccc(NC(=O)c2ccc(OCC3CCCO3)cc2)cc1OC (stereo unspecified) | 18 | 38 | 51* | 9 | 11 | -1

Source: PubChem (Broad Institute)
